Bioassay records as filed in PubChem BioAssay.
Most compounds without a hit are left out; they make up all but 1.7% or so of the library.
TRHR agonist-1: TRH receptor (human) agonism; AID 493084; activation, % at 2 µM; TRHR cells, calcium flux fluo-8, FDSS agonist mode; actives 0.18% (n = 360,000); P34981; in the data active means activation above about 30%; further: 0% is about no effect
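TRHR-expressing cells, plated overnight in medium with 10% serum, were loaded with fluo-8 calcium dye at room temperature. After a 10 s baseline, library compound was pin-added and calcium release was recorded kinetically (ex 480/em 530) as agonist response.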
KCNH2 3.1 inh: blocks the human KCNH2 3.1 channel isoform | U2OS KCNH2 3.1, thallium flux FluxOr; stronger effect = lower value | activity change, % (tested at about 1.8 µM) | actives 0.95% (n = 340,000) | AID 720553;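 active means maximum activity change below -70%; inconclusive means maximum activity change from -70% to -50%; inactive means maximum activity change above -50%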;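 further: thallium influx rate constant from kinetic fluorescence after stimulation buffer; on the % scale 0 is the no-effect control and ±100 the full control effect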
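U2OS cells transduced with KCNH2 3.1 mutant virus (1.77 x 10^8 /mL, 4 h), plated overnight at 37 C, loaded 45 min with FluxOr dye plus Red40 quencher. Thallium flux rate constant from kinetic reads after stimulation buffer, normalised to controls.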
TRPML1 blocker: inhibitors of human TRPML1 channel; Q9GZU1; TRPML1-inducible cells, Ca2+ dye fluorescence, FDSS; stronger effect = lower value; inhibition of EC80 agonist-evoked calcium signal; activity change, negative = inhibition, % (concentration not given with the values); actives 0.02% (n = 390,000); AID 624415; in the data active means activity change below about -50%; inconclusive means between about -30% and that limit;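 further: stimulus is agonist 54-4 at its EC80 concentration; on the % scale 0 is the no-effect control and ±100 the full control effect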
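Calcium fluorescence in TRPML1-DL cells induced overnight with Tet: a 110 s read after compound pin addition, then a 110 s antagonist read after challenge with 54-4 at 4 uM final (EC80).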
TRPML1 ag: agonists of human TRPML1 channel | Q9GZU1 | TRPML1-expressing cells, Ca2+ dye fluorescence, FDSS | activation, % (test concentration not listed) | actives 0.12% (n = 410,000); in the data active means activation above about 50%; inconclusive means mostly about 30% to 49%; further: 0% is about no effect
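TRPML1-DL cells, Tet-induced overnight (~16 h, 37 degrees C), loaded 45-90 min at room temperature with Ca8 no-wash calcium dye plus quencher. FDSS fluorescence: 10 s baseline, compound pin-transfer, 110 s agonist read, then EC80 54-4 (4uM final) and 110 s antagonist read.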
KCNH2 WT inh: inhibitors of human wildtype KCNH2 potassium channel; AID 720551; U2OS, BacMam KCNH2, thallium flux FluxOr; stronger effect = lower value; actives 0.37% (n = 340,000); activity change, % at 1.84 µM; Q12809;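 active means maximum activity change below -70%; inconclusive means maximum activity change between -70% and -50%; inactive means maximum activity change above -50%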; further: on the % scale 0 is the no-effect control and ±100 the full control effect
Target sequence (Q12809 whole entry, looked up): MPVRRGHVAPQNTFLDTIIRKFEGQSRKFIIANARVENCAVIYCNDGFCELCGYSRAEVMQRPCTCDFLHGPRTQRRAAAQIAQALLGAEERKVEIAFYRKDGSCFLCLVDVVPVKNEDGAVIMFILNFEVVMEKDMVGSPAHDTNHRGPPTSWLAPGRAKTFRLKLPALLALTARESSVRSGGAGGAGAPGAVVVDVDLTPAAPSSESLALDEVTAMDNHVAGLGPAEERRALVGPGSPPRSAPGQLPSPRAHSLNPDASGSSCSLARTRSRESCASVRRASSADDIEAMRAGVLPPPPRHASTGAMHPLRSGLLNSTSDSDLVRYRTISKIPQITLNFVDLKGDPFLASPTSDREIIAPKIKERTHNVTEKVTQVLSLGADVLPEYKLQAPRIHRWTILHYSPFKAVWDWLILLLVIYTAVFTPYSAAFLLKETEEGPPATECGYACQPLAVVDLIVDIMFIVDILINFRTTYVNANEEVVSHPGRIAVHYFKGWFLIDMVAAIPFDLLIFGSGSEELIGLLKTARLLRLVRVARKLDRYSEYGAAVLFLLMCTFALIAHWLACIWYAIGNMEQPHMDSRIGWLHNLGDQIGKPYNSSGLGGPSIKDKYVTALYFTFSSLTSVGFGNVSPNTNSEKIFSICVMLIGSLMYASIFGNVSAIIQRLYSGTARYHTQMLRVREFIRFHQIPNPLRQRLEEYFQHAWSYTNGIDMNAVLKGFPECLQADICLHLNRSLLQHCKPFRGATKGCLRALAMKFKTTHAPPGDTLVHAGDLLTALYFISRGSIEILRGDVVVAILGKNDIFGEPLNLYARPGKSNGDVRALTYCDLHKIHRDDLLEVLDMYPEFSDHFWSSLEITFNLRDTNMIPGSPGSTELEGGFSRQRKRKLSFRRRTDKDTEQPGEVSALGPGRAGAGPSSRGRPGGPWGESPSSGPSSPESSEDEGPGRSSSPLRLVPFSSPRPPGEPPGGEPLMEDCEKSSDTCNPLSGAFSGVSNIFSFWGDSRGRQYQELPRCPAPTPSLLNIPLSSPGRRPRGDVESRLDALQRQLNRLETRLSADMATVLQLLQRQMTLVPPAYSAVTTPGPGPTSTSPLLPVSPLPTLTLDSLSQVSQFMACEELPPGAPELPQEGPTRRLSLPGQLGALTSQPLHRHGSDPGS
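U2OS cells transduced with wild-type KCNH2 virus are loaded with FluxOr dye for 45 min, and thallium flux is measured in kinetic reads before and after stimulation buffer. Rate constants are normalized to DMSO controls.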
TRHR enhancer-1: TRH receptor (human) allosteric enhancement; P34981; TRHR cells, fluo-8 calcium fluorescence, EC20 TRH enhancement; enhancement, % at 2 µM; actives 0.66% (n = 360,000); AID 493056; in the data active means enhancement above about 30%; further: 0% is about no effect
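TRHR-expressing cells loaded with fluo-8 calcium dye were read kinetically (ex 480/em 530) during compound addition, then stimulated with an EC20 of TRH (10 nM final). Enhancement of the Gq-mediated intracellular calcium response was scored.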
TRHR enhancer-2: confirmation of human TRH receptor allosteric enhancers; shares compounds with TRHR enhancer-1; TRH receptor cell assay, enhancer confirmation qHTS; activity change, negative = inhibition, % at 46.1 µM; 970 tested, under 10 active;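 further: compound effect scored on response to added TRH at EC20 of 10 nM; 0% is about no effect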
TRHR agonist-2: human TRH receptor agonism confirmation; TRHR-expressing cells, agonist activation read-out; actives 8% (n = 970); Potency, µM (titrated, usually from 46.1 µM), without a hit: top-dose activation, usual class: activators; AID 493078; shares compounds with TRHR enhancer-1; further: potency means the concentration at half of the fitted maximal effect; 0% is about no effect; nearly all actives have a fitted effect of over 75% in size
An asterisk follows results filed as active; i = inactive; ? = inconclusive; nt = no result given. Unless noted, the call rests on the fitted dose curve; in most records, active means well fitted curve in the direction sought with a large enough effect; inconclusive means small, poorly fitted or top-dose-only effect, or another doubt; inactive means no such curve, though single readings can be large; an effect the other way counts as inactive or inconclusive.

SMILES	TRHR agonist-1	KCNH2 3.1 inh	TRPML1 blocker	TRPML1 ag	KCNH2 WT inh	TRHR enhancer-1	TRHR enhancer-2	TRHR agonist-2
CCn1cc(Cl)c(C(=O)Nc2cccc(C(F)(F)F)c2)n1	-1	-1	3	1	-8	5	nt	nt
COc1ccccc1Nc1c2c(nc3ccc(NC(=O)c4ccc(OC)c(OC)c4)cc13)CCCC2	0	nt	12	1	nt	4	nt	nt
CCCNC(=O)C1(C)CCCN(C(=O)c2ccc(F)cc2Cl)C1 (centres undefined)	nt	nt	nt	-1	nt	nt	nt	nt
CCN1C(=O)c2cccc3c(S(=O)(=O)Nc4ccccc4OC)ccc1c23	56*	6	2	-1	-3	18	-6	?
O=C(/C=C/c1ccccc1)NC(N1CCOCC1)C(Cl)(Cl)Cl (centres undefined)	0	-9	-7	2	-4	45*	-6	6%
Cc1ccn(CC(=O)N/N=C/c2cc([N+](=O)[O-])ccc2O)n1	-2	1	-8	0	-23	-8	nt	nt
Cc1cccc(NS(=O)(=O)c2cc3c4c(c2)CC(=O)N4CCC3)c1C	0	-7	3	1	-1	-6	nt	nt
CN(CCC#N)c1ccc(/C=C/c2ccnc3ccccc23)cc1	nt	nt	nt	4	nt	nt	nt	nt
COC(=O)c1ccccc1NC(=O)Cn1nc(C(F)(F)F)c2c1CCCC2	0	nt	?	3	nt	57*	-12	4%
CC(C)(C)n1ncc2c(=O)n(Cc3cccc(OC(F)(F)F)c3)cnc21	nt	nt	17	1	nt	nt	nt	nt
Cc1ccc(C(=O)CSc2nnc(C(C)C)n2C)cc1C	-1	-3	3	0	15	42*	-6	-1%
COC(=O)c1[nH]c2ccccc2c1NS(=O)(=O)c1ccc(F)c(C)c1	0	16	-3	0	-5	44*	-8	0%
CCCc1cc(=O)[nH]c(SCC(=O)Nc2ccc([N+](=O)[O-])cc2C#N)n1	0	-8	6	1	2	4	nt	nt
CCOC(=O)c1[nH]c2ccc(F)cc2c1NC(=O)CN1CCc2cc(OC)c(OC)cc2C1	0	nt	nt	nt	nt	43*	3	0%
O=C(c1cn(-c2ccccc2)nc1-c1ccccc1)N1CCOCC1	1	-10	-8	1	-26	-2	nt	nt
COc1ccc(OC)c(-n2c3c(cc(-c4nc(-c5ccc(Cl)cc5)cs4)c2=O)C(=O)CC(C)(C)C3)c1	1	nt	16	0	nt	2	nt	nt
CN(C)S(=O)(=O)c1ccc(C(=O)Nc2cc3c(cc2C(=O)O)OCCCO3)cc1	1	-4	19	0	-2	6	nt	nt
CN(C)S(=O)(=O)N(CC(=O)NCCSCc1c(F)cccc1Cl)c1ccccc1	0	nt	-11	2	nt	2	nt	nt
O=[N+]([O-])/C=C\c1ccc(N2CCCC2)c(F)c1	73*	-17	-7	?	-6	-11	-13	?
C/C=C/c1cc(CN2CCN(c3ccccc3)CC2)c(O)c(OC)c1	2	-17	32	2	33	42*	-3	-1%
Cc1csc(NC(=O)c2sc3nc(-c4cccs4)ccc3c2N)n1	51*	9	-1	?	1	6	4	10µM*
COc1cc(/C=C2\SC(=S)N(Nc3ccccc3)C2=O)ccc1O	35*	6	-8	16	-9	-6	2	16µM*
COc1ccc(NC(=O)c2ccc3ccccc3c2)cc1	-1	0	3	-1	-9	54*	6	0%
Nn1c(SCC(=O)Nc2ccc3c(c2)OCCO3)nnc1-c1ccccn1	0	0	-10	0	6	4	nt	nt
COC(=O)c1[nH]c2ccc(Cl)cc2c1NC(=O)CN1CCc2cc(OC)c(OC)cc2C1	0	6	-15	-1	-4	-8	nt	nt
SMILES	TRHR agonist-1	KCNH2 3.1 inh	TRPML1 blocker	TRPML1 ag	KCNH2 WT inh	TRHR enhancer-1	TRHR enhancer-2	TRHR agonist-2
Cc1nc(C(F)(F)F)ccc1C(=O)Nc1ccccc1N1CCOCC1	0	15	-4	0	2	1	nt	nt
CCn1c(NC(=O)/C=C/c2ccc(F)cc2)nc2ccccc21	1	-1	14	1	2	-6	nt	nt
CCSc1ccccc1C(=O)N1CCN(c2ccccc2F)CC1	0	-3	-11	1	-24	42*	6	-1%
CCc1ccc2occ(CC(=O)Nc3ccc(C)c(C)c3)c2c1	-1	nt	6	5	nt	63*	-5	6%
COc1ccc(Cl)cc1S(=O)(=O)NC(C)C(=O)NCCCn1ccnc1 (centres undefined)	1	8	2	0	0	67*	-2	-1%
NS(=O)(=O)c1ccc(CCNC(=O)COC(=O)CCc2c[nH]c3ccccc23)cc1	nt	11	-17	9	14	nt	nt	nt
CCOc1ccc(CCNC(=O)C2CCCN(S(=O)(=O)N(C)c3ccc(F)cc3)C2)cc1 (centres undefined)	-1	nt	25	0	nt	-2	nt	nt
O=C(COC(=O)CC(c1ccccc1)c1ccccc1)NCc1ccc(Cl)cc1	4	-11	-2	3	1	-6	nt	nt
COc1ccc(NC2CCCN(C(=O)CSc3ccncc3)C2)cc1 (centres undefined)	0	-4	?	0	-16	83*	-1	-1%
O=S(=O)(NCC1CCCO1)c1ccccc1F (centres undefined)	0	4	10	1	-1	5	nt	nt
CC(=O)Nc1ccc2c(c1)nc(CCNC(=O)c1ccccc1)n2C	-1	7	17	-1	-17	42*	14	-1%
COc1ccc(-c2cc(C(F)(F)F)c3c(n2)sc2c(O)cc(=O)[nH]c23)c(OC)c1	34*	7	-7	5	-4	8	4	?
C/C(=N\NC(=O)CSc1nnc(C)s1)c1ccc(Cl)cc1	0	2	-30	1	-3	43*	-2	1%
COc1ccc(NC(=O)c2ccccc2Cl)c(NC(=O)c2ccco2)c1	0	-7	-4	-1	13	4	nt	nt
Cc1ccc(NC(=O)COc2ccccc2)cc1Cl	0	18	-5	-1	-14	7	nt	nt
CCOC(=O)c1c(C)[nH]c(C)c1S(=O)(=O)NCC1CCN(Cc2ccc(C)cc2)CC1	-2	-28	23	-1	27	0	nt	nt
